# Source: PubChem BioAssay (Columbia University Molecular Screening Center)
# Only some compounds are listed: those with a hit (about 1.6% of all), similar ones and a draw of the others.
# IL1B cytotox: HUVEC cytotoxicity counter-screen, IL-1B stimulated; actives 0.41% (n = 94,000); HUVEC cell count loss, Hoechst imaging; cell count reduction, % at 2 µM; AID 845;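 active means cell count reduction more than 3 SD above the screen-wide mean, cut at about 70% in these data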;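 further: normalized per plate to untreated control cells as the no-loss baseline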
# E-sel TNF inh: blocks E-selectin expression induced by TNF alpha | HUVEC TNFa-induced E-selectin immunofluorescence, high content | inhibition, % at 2 µM | actives 0.71% (n = 120,000) | AID 1246;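 active means inhibition above the batch mean plus 3 SD, and confirmed as a hit on visual image review, cut at about 43% in these data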;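 further: 0% = TNF-stimulated DMSO wells and 100% = unstimulated control wells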
# HUVEC tox TNFa: toxic to HUVEC cells under TNF alpha stimulation; HUVEC TNFalpha-stimulated, Hoechst cell count, imaging; cell count reduction, % at 2 µM; actives 0.17% (n = 93,000); AID 848;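 active means cell count reduction exceeding the screen mean by over 5 SD, scaled to untreated wells per plate, cut at about 78% in these data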;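 further: cells counted after 24 h of TNF alpha exposure following the 1 h pretreatment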
# NFkB transloc inh: blocks IL-1B driven NFkB nuclear translocation in HUVEC cells; HUVEC IL-1B NFkB p65 nuclear translocation imaging; inhibition, % at 2 µM; actives 0.43% (n = 94,000);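 active means inhibition above about 30% together with a positive call from visual inspection of the well image, limit read from the data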;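 further: nuclear over cytoplasmic p65 intensity ratio measured by imaging; 0% = IL-1B stimulated DMSO wells and 100% = unstimulated DMSO wells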
# VCAM1 TNFa inh: reduces TNF alpha induced VCAM1 expression in HUVEC | inhibition, % at 2 µM | HUVEC TNFa-induced VCAM-1 immunofluorescence, high-content imaging | actives 0.48% (n = 95,000);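 active means inhibition above the batch mean plus 3 SD, with images confirmed as a hit by eye, cut at about 37% in these data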;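 further: 0% = TNF-stimulated DMSO wells and 100% = unstimulated control wells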
# IL1B NFkB pot: enhances IL-1B driven NFkB nuclear translocation | HUVEC IL-1B NFkB p65 nuclear translocation imaging | AID 819 | activation, % at 2 µM | actives 0.3% (n = 94,000);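 active means activation above 40%, about the mean plus 3 SD, also judged a hit on visual image review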;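 further: percent activation is computed from the nuclear over cytoplasmic p65 intensity ratio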
# Starred values were filed as active, the others as inactive; x = no result shown.
SMILES,IL1B cytotox,E-sel TNF inh,HUVEC tox TNFa,NFkB transloc inh,VCAM1 TNFa inh,IL1B NFkB pot
CN1CCN(c2ccc([N+](=O)[O-])cc2Cl)CC1,x,2,x,x,x,x
CC(C)n1c(=O)c(C=Nc2ccc(F)cc2)c(O)n(Cc2ccco2)c1=O,x,-15,x,x,x,x
CC(C)CCn1c(=O)c(C(=O)Nc2ccccc2S(N)(=O)=O)c(O)c2ccccc21,-9,-14,-7,39*,-20,-39
O=c1c2ccccc2nc(-c2ccco2)n1-c1cccnc1,84*,-1,-29,4,-11,-4
CC(C)(C)NC(=O)C1CC2CCCCC2CN1 (stereo unspecified),x,3,x,x,x,x
CCCCn1c(=O)c(C(=O)Nc2cnccn2)c(O)c2ccccc21,-20,x,-6,-6,4,5
O=C1C2CCCN2C(c2ccncc2)N1c1ccc(Cl)c(Cl)c1 (stereo unspecified),6,x,-4,5,2,-5
CCN1/C(=C\C=C\C2=[N+](CC)c3ccccc3C2(C)C)C(C)(C)c2ccccc21,-18,-1,23,-19,88*,19
O=C(CNS(=O)(=O)c1ccc(Br)s1)N1CCC2(CC1)OCCO2,14,0,59,-43,30,43*
CCN(CC)CCN=Cc1c(O)n(CCC2=CCCCC2)c(=O)[nH]c1=O,89*,32,-5,26,7,-26
CC1CN(c2cc([N+](=O)[O-])ccc2Cl)CC(C)N1 (stereo unspecified),x,100*,x,x,x,x
CCN(C(=O)CN1CC=C(c2ccccc2)CC1)c1c(N)n(Cc2ccccc2)c(=O)[nH]c1=O,x,8,x,x,x,x
CC(N)Cc1c[nH]c2cc3c(cc12)OCCO3 (stereo unspecified),x,2,x,x,x,x
CCN1CCN(Cc2cc(OC)c(OC)cc2[N+](=O)[O-])CC1,-31,100*,-20,-5,14,5
O=C(c1c[nH]cc1-c1ccccc1)c1cccc2ccccc12,-21,8,4,4,4,-4
Cc1ncc(CN2CCCC(C(=O)c3ccc(C(C)(C)C)cc3)C2)s1 (stereo unspecified),x,22,x,x,x,x
COc1ccc(C(=O)c2nc3ccccc3n2C(C)C)cc1,x,-26,x,x,x,x
N/C(=N\[N+](=O)[O-])NCCCC(NC(=O)CNC(=O)c1ccccc1)C(=O)O (stereo unspecified),x,1,x,x,x,x
CC(NC1=NCCS1)c1ccccc1 (stereo unspecified),x,-28,x,x,x,x
CCCCC12CNCC(C)(CNC1)C2=O,2,100*,39,-6,30,6
CCN1CCN(Cc2cc(Br)cc(OC)c2O)CC1,2,2,-38,-5,-2,5
CN(C)CC1CSCCC1(O)c1ccc(Cl)cc1 (stereo unspecified),-46,42*,-12,-7,4,7
CCCCC1(CN2CCCC2=O)C(=O)NC(=O)NC1=O,-3,-22,0,-10,-2,10
O=C1C2CCCN2C(c2cccnc2)N1c1ccc(Cl)c(Cl)c1 (stereo unspecified),-26,-11,-21,-17,75*,17
CCCn1ncc(CN2CCCC(C(=O)c3cccc(OC)c3)C2)c1C (stereo unspecified),x,-14,x,x,x,x
SMILES,IL1B cytotox,E-sel TNF inh,HUVEC tox TNFa,NFkB transloc inh,VCAM1 TNFa inh,IL1B NFkB pot
COc1ccc(CCNCc2ccccn2)cc1OC,-8,0,-8,36*,17,-36
O=C(Nc1nc(-c2ccccc2)c(-c2ccccc2)s1)c1ccc(S(=O)(=O)N(CCCl)CCCl)cc1,x,60*,x,x,x,x
O=C(COc1ccc(Cl)cc1)N1CCN(Cc2ccccc2)CC1,-17,x,-4,-43,3,43*
CCC12C=CCN3CCC4(c5cc(Br)c(OC)cc5N(C)C4C(O)(C(=O)OC)C1OC(C)=O)C32 (stereo unspecified),-20,-51,6,-40,0,40*
CC(=O)Nc1cc(C(=O)N2CCC3(CC2)OCCO3)ccc1Sc1ccc(F)cc1,x,-6,x,x,x,x
O=c1c2ccccc2nc(-c2ccco2)n1-c1ccccn1,3,9,-38,-4,13,4
CN(C)CCNC(=O)c1cccn(Cc2cc(C(F)(F)F)cc(C(F)(F)F)c2)c1=O,x,2,x,x,x,x
COC(=O)Nc1ccc(N=C(N)N[N+](=O)[O-])cc1,x,-6,x,x,x,x
CN1C(=O)c2ccccc2Sc2ccc(C(=O)N3CCC4(CC3)OCCO4)cc21,-3,-33,-5,-157,8,157*
CN1C(=O)/C(=C/c2cccn2-c2ccc3ccccc3c2)C(=O)NC1=S,-2,79*,-9,12,-5,-12
Cc1cc(C)cc(N2C(=O)NC(=O)/C(=C\c3cccn3-c3ccc(Cl)cc3)C2=O)c1,17,-4,7,1,-16,-1
CC(N)Cc1c[nH]c2ccc(Cl)cc12 (stereo unspecified),x,-27,-4,x,39*,x
CCc1ccc(N2C(=O)NC(=O)/C(=C/c3cccn3CCOc3ccc(C(C)CC)cc3)C2=O)cc1 (stereo unspecified),x,80*,x,x,x,x
CCc1nnc(NS(=O)(=O)c2ccc(N=Cc3c(O)n(-c4ccc(Cl)cc4)c(=O)[nH]c3=O)cc2)s1,x,1,x,x,x,x
CC(=O)OC(C)(C)/C=C/C(=O)[C@](C)(O)[C@H]1[C@H](O)C[C@@]2(C)[C@@H]3CC=C4[C@H](C[C@H](O)C(=O)C4(C)C)[C@]3(C)C(=O)C[C@]12C,x,60*,x,x,x,x
CCc1ccc(N2C(=O)NC(=O)/C(=C/c3cccn3CCOc3ccc(C)cc3)C2=O)cc1,x,35,x,x,x,x
CC(C)OCCCNC(=O)c1c(N)n(CC2CCCO2)c2nc3ccccc3nc12 (stereo unspecified),90*,-4,8,97*,15,-97
O=C(c1ccc(CNS(=O)(=O)c2ccc(Br)cc2)cc1)N1CCC2(CC1)OCCO2,x,-2,x,x,x,x
Cn1cccc1/C=C1\C(=O)NC(=O)N(CCC2=CCCCC2)C1=O,x,77*,x,x,x,x
CCCNS(=O)(=O)c1ccc(OCC(=O)N2CCN(C)CC2)cc1,88*,-8,-8,-25,-5,25
COc1ccc(C(=O)C2(C)N(O)C(C)C(c3cccs3)=[N+]2[O-])cc1 (stereo unspecified),1,58*,-12,9,-4,-9
CC(C)NS(=O)(=O)c1ccc(OCC(=O)N2CCN(Cc3ccccc3)CC2)cc1,-43,-18,-21,-11,18,11
CC(c1ccccc1F)n1cc(C(=O)Nc2ccc3nc[nH]c3c2)nn1 (stereo unspecified),32,x,80*,15,60,-15
